In PubChem BioAssay (EPA / NIEHS) one finds outcome and AC50 data, which are given here for 34 compounds.

Inconclusive results are not listed. Calls of active or inactive are those of the source. The calls were made as follows: active = hit-call score of the fitted dose curve at least 0.9, where 1 is the maximum; inconclusive = response in the unintended direction; inactive = score below 0.9.

This assay in a line: ACEA_ER_AUC_viability: ACEA Biosciences xCELLigence Real-Time Cell Analysis on Estrogen Receptor Agonism for Viability (AID 2283782).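 Also: continuous compound exposure with impedance area under curve over 80 h; hit means loss of impedance signal meaning reduced cell growth or viability.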 In outline: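 T-47D human breast cells in phenol red-free RPMI1640 with 10% charcoal-stripped FBS were dosed with an 8-point 1:4 dilution series from 100 uM top final concentration, in duplicate. Impedance-based growth was followed for 80 h; AUC analysed versus DMSO.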
Turning to `CC(=O)OCCC(C)CC(C)(C)C` (centres undefined), the compound was called inactive. For `CC1CCC2CC1C2(C)C` (centres undefined), the compound was called inactive.

The term AC50 denotes the midpoint of the concentration-response curve, whichever way the signal moves. Take `CCCCC/C=C/C=C/C=O`: the AC50 is 81.1 µM (active). As for `Cc1ccc2ccccc2n1`, the result was inactive. As for `C=CC(=O)OCCOCCOCC`, the AC50 is 81.2 µM (active). On to `COC(=O)c1ccc(C)cc1`, for which the compound was called inactive. Turning to `CCCCCCCCCC=O`, the compound was classed as inactive.

Regarding `CC1=CCC(O)(C(C)C)CC1` (centres undefined), the outcome was inactive.

For `C=CCOc1nc(OCC=C)nc(OCC=C)n1`, the result was inactive.

Consider `CCCCC(CC)COC(=O)/C=C\C(=O)OCC(CC)CCCC` (centres undefined), for which the AC50 is 27.4 µM (active). In the case of `CCCC1CCC(=O)O1` (centres undefined), the result was inactive. As for `Cc1ccc(C=O)s1`, the AC50 was 50 µM (active). In the case of `CC(C)=CCC[C@](C)(O)[C@@H]1CC=C(C)CC1`, the AC50 is 84.5 µM (active). `O=C1CCCCCCCCCCOCCCCO1`: the AC50 is 55.4 µM (active).

For `Clc1ccc(Cl)c(Cl)c1Cl`, the outcome was inactive. Still for that read-out and setting: the result for `Nc1cc(N)cc(C(=O)O)c1` reads “inactive”.

In the case of `CC(=O)/C=C/C1=C(C)CCCC1(C)C`, the AC50 is 9.92 µM (active).

For `CCCCNC(=O)NS(=O)(=O)c1ccc(C)cc1`, the result was inactive. Turning to `CC(C)=CCCC(C)=CCCC(C)=CCO`, the AC50 was 84.2 µM (active). For `CC(C)C1CCC(O)CC1` (centres undefined), the compound was called inactive. Turning to `CCCC(C)C=O` (centres undefined), the AC50 was 20.8 µM (active). `NCCCCCCN`: the outcome was inactive. Turning to `CC(=O)OCCOC(C)=O`, the compound was classed as inactive. As to `CC(C)C[C@H]1C(=O)N2CCC[C@H]2[C@]2(O)O[C@](NC(=O)[C@@H]3C=C4c5cccc6[nH]c(Br)c(c56)C[C@H]4N(C)C3)(C(C)C)C(=O)N12`, the AC50 is 4.31 µM (active). Regarding `O=C1c2ccccc2C(=O)N1SC1CCCCC1`, the half-maximal activity concentration (AC50) was 50 µM (active). On to `CC(C#N)(CCC(=O)O)N=NC(C)(C#N)CCC(=O)O` (centres undefined), for which the compound was classed as inactive. On to `OCCN1CCNCC1`, for which the compound was classed as inactive. As to `Clc1cccc(Cl)n1`, the outcome was inactive.

With `O=C(Cl)c1cccc(C(=O)Cl)c1`, the call was inactive.

Turning to `CC(C)C(C)(C)C(C)(C)C(C)(C)S`, the result was inactive. The same measure, in the same setting: the entry for `OCC(CO)(CO)COCC(CO)(CO)CO` is “inactive”. As for `CC1CC(OC(=O)c2ccccc2O)CC(C)(C)C1` (centres undefined), the AC50 is 78.4 µM (active).

Regarding `CSc1nc(NC2CC2)nc(NC(C)(C)C)n1`, the outcome was inactive. For `CCCCCCCCCCN`, the AC50 was 45.2 µM (active).
